Compounds with a hit are over-represented: about 1.4% of the library has one in this group of screens.
Rango complex inh: qHTS Assay for Inhibitors of Rango (Ran-regulated importin-beta cargo) - Importin beta complex formation | Importin subunit beta-1 (Homo sapiens), Q14974 | Rango CFP/YFP FRET sensor + importin beta, 45 min | Potency, µM (highest dose often 92.2 µM), without a hit: top-dose inhibition of complex formation | actives 0.031% (n = 340,000);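 further: potency means the concentration at half of the fitted maximal effect; 0% = DMSO wells and 100% = buffer wells lacking importin beta; nearly all actives have a fitted effect of over 15% in size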
Target sequence (Q14974 whole entry, looked up): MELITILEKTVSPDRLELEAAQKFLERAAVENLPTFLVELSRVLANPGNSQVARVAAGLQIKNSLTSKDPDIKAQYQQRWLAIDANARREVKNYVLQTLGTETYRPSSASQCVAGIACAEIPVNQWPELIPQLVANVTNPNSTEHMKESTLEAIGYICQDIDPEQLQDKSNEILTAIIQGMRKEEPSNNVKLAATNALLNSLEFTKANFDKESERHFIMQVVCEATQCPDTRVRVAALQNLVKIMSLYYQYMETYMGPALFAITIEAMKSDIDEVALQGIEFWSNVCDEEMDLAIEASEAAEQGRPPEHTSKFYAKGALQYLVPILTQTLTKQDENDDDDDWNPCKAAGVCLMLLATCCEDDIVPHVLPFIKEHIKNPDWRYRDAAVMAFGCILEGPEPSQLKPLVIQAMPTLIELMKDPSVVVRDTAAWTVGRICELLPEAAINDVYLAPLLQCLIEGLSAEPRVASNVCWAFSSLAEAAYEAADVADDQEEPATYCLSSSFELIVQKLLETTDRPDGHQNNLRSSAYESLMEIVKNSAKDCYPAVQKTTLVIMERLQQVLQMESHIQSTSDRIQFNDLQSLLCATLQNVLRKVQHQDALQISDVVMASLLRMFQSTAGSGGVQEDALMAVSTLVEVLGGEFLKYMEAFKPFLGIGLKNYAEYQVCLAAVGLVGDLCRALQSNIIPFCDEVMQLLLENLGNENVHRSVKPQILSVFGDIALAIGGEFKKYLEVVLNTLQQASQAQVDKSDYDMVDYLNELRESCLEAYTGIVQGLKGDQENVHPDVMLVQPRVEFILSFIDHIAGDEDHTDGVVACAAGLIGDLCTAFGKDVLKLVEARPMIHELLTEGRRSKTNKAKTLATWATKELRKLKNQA
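FRET biosensor (snurportin 1 IBB flanked by EYFP and cerulean), 50 nM, with compound 5 min, then 0.125 microM importin beta in PBS, 1 mM DTT, 0.02% Tween-20, 0.1% BSA. CFP/YFP ratio read after 45 min at room temperature; pre-read flags interference.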
Rango dissoc inh: qHTS Assay for Inhibitors of RanGTP induced Rango (Ran-regulated importin-beta cargo) - Importin beta complex dissociation. Potency, µM (top dose mostly 46.1 µM), without a hit: top-dose activity change, negative = inhibition. Snurportin-1 (Homo sapiens) + GTP-binding nuclear protein Ran (Homo sapiens) + Importin …. actives 0.071% (n = 340,000). AID 540253, 2011. Biochemical FRET Rango-importin beta, RanGTP-induced dissociation; further: potency means the concentration at half of the fitted maximal effect; % of control where 0% means no effect; nearly all actives have a fitted effect of over 45% in size
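Rango FRET biosensor (snurportin-1 IBB flanked by N-terminal EYFP and C-terminal CFP10) at 0.1 uM, with 0.25 uM importin beta in PBS, 1mM DTT, 0.02% Tween-20, 0.1% BSA. 0.6 uM Ran, 2mM GTP and 0.2 uM RCC1 were then added for 45 min at room temperature. Inhibition read as loss of FRET rise.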
KCNH2 WT inh: qHTS for Inhibitors of KCHN2 3.1: Wildtype qHTS. U2OS, BacMam KCNH2, thallium flux FluxOr; stronger effect = lower value. activity change, % at 1.84 µM. actives 0.37% (n = 340,000). AID 720551, 2013;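 active means maximum activity change below -70%; inconclusive means maximum activity change between -70% and -50%; inactive means maximum activity change above -50%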; further: on the % scale 0 is the no-effect control and ±100 the full control effect
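U2OS cells transduced with wild-type KCNH2 virus are loaded with FluxOr dye for 45 min, and thallium flux is measured in kinetic reads before and after stimulation buffer. Rate constants are normalized to DMSO controls.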
CCT modulator: High-Throughput Screening for Modulators of Cytosolic Chaperonin Activity; purified chaperonin ATPase assay, HTRF ADP detection, 30 min; activity change, % (test concentration not listed), hits read low; actives 0.3% (n = 360,000); in the data active means activity change below about -30%; further: on the % scale 0 is the no-effect control and ±100 the full control effect
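Nucleotide hydrolysis assay: TRiC at 20–40 nM final (set by batch activity) with 10 uM ATP, 30 min at 37 °C, in presence of 76 uM compound. Detection by competitive ADP HTRF, 30 min ambient.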
Mm-Cpn inhibitor: Inhibitors of TCP-1 ring complex (TRiC) of Methanococcus maripaludis (MmCpn): qHTS; Chaperonin Mm-Cpn (Methanococcus maripaludis); purified Mm-Cpn ATPase, ADP Transcreener TR-FRET; Potency, µM (doses to about 76.9 µM), for inactives: at the top dose activity, negative = inhibition, hits mostly inhibitors; actives 0.031% (n = 330,000); AID 504842, 2011; active means well fitted inhibition curve with a large enough effect; inconclusive means small, poorly fitted or top-dose-only effect; further: potency means the concentration at half of the fitted maximal effect; on the % scale 0 is the no-effect control and ±100 the full control effect; nearly all actives have a fitted effect of over 80% in size
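ATPase read-out: TR-FRET ADP immunoassay (anti-ADP Eu cryptate vs ADP-d2), ex 320 nm, em 590/665 nm; signal drops as ADP forms. Enzyme 25 nM, ATP 10 uM, 30 min at 37°C after 10 min compound preincubation.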
KCNH2 3.1 block: qHTS for Inhibitors of KCHN2 3.1: Mutant qHTS. actives 0.95% (n = 340,000). activity change, % (tested at about 1.8 µM). U2OS KCNH2 3.1, thallium flux FluxOr; stronger effect = lower value. Potassium voltage-gated channel subfamily H member 2, brain isoform KCNH2 3.1 (human);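 active means maximum activity change below -70%; inconclusive means maximum activity change from -70% to -50%; inactive means maximum activity change above -50%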;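 further: thallium influx rate constant from kinetic fluorescence after stimulation buffer; on the % scale 0 is the no-effect control and ±100 the full control effect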
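We transduce U2OS cells with the mutant 3.1 virus, culture them overnight, load FluxOr with Red40 quencher for 45 min, then add stimulation buffer and read kinetically for 2 min to derive a normalized rate constant.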
The depositor's hits bear a star; ? = inconclusive; . = no result shown; ! = not active in a repeat. Unless noted, the call rests on the fitted dose curve.

SMILES	Rango complex inh	Rango dissoc inh	KCNH2 WT inh	CCT modulator	Mm-Cpn inhibitor	KCNH2 3.1 block
CCN(CC)CCCN(C(=O)c1ccccc1C)c1nc(-c2ccc(OC)cc2)cs1	4%	?	11	-1	0%	-1
Cc1cc(N2CCN(C(c3ccccc3)c3ccccc3)CC2)n2ncnc2n1	1%	3%	23	-2	.	10
CN(C)CCCN(C(=O)CCc1ccccc1)c1nc2c(F)cccc2s1	0%	-7%	-31	0	1%	-71*
NC(=O)Nc1ccc(C(=O)OCC(=O)Nc2ccc([N+](=O)[O-])cc2C(F)(F)F)cc1	3%	14%	5	-3	-1%	6
Cc1cccc2sc(N(CCN(C)C)C(=O)/C=C/c3cccs3)nc12	?	6%	16	1	-1%	-24
CCN(CC)C(=O)c1cccc(-c2csc(C(C)(O)c3ccc(F)c(F)c3)n2)c1 (centres undefined)	.	.	.	0	.	.
CSc1ncccc1C(=O)OC(C)C(=O)Nc1cccc(S(=O)(=O)N2CCOCC2)c1 (centres undefined)	0%	-4%	-315*	2	0%	4
Cc1ccc(CNC(=O)Cn2c(=O)oc3ccccc32)o1	-4%	-3%	8	-3	-1%	11
COC(=O)[C@@]1(Cc2ccccc2)[C@H]2C(=O)N(C)C(=O)[C@H]2[C@H]2CN=C(SCc3ccc(C)cc3)N21	4%	-4%	-1	-60*	-1%	-22
Cc1nc(N)nc(N/N=C/c2ccccc2)n1	-2%	14%	-76*	-1	0%	-2
O=C(Nc1ccccc1)C1=C[C@@H](C2CC2)C[C@@H](OCCCCO)O1	5%	0%	3	1	.	11
CSCC[C@H](NC(=O)[C@@H]1CSC2c3ccccc3C(=O)N21)C(=O)NCc1ccco1 (some centres undefined)	-1%	-11%	-9	1	-5%	2
O=C(COc1ccc(Cl)cc1)N1CCN(c2ccc([N+](=O)[O-])c(N3CCOCC3)c2)CC1	2%	?	14	-3	0%	-81*
O=C(O)C1CCCN1S(=O)(=O)c1cc(Cl)ccc1Cl (centres undefined)	-3%	24%	-8	-56*	0%	8
CC(C)=CC(=O)OCC(=O)Nc1cc(C)ccc1C	0%	-10%	-1	0	0%	-10
COc1cccc(N(CC(=O)NCC2CCCO2)C(=O)CNS(=O)(=O)c2ccccc2)c1 (centres undefined)	3%	?	-8	2	1%	-70*
COc1ccc(CCc2nc(C)ccc2O)cc1	?	-4%	0	-67*!	0%	-3
Cc1cc(N/C=C\c2nnnn2-c2ccc(F)cc2)no1	0%	8%	-121*	1	0%	6
CCOc1ccc(NC2=C(Cl)C(=O)N(C3CCCCC3)C2=O)cc1	0%	6%	5	-32*	-2%	-24
N#Cc1nc(COc2ccc(Cl)cc2)oc1N1CCN(Cc2ccccc2)CC1	-1%	-8%	-5	-1	-1%	.
O=C(O)c1ccc(CSc2nnc(-c3cccnc3)n2-c2ccc(Br)cc2)cc1	2%	0%	17	0	-5%	6
O=C(C1CCN(Cc2cccs2)CC1)N1CCN(Cc2ccc3c(c2)OCO3)CC1	0%	1%	2	-1	0%	-5
C/C(N)=C(/C#N)C(=O)COC(=O)Cc1coc2ccc3ccccc3c12	-2%	1%	-20	1	-4%	31
Cc1ccc(CN2CCN(Cc3cccn3-c3ccccn3)CC2CCO)cc1 (centres undefined)	-4%	-14%	-76*	-1	1%	-72*
CCN(CC)c1nc(C=Cc2ccc(N(C)C)cc2)c2nccnc2n1	.	.	-107*	-1	.	-99*
SMILES	Rango complex inh	Rango dissoc inh	KCNH2 WT inh	CCT modulator	Mm-Cpn inhibitor	KCNH2 3.1 block
O=C(NCCc1ccc(Cl)cc1)c1ccc(=O)[nH]c1	-1%	-5%	-1	-1	1%	9
COc1ccc(-n2c(NC(=O)c3ccco3)c(C#N)c3nc4ccccc4nc32)cc1	?	?	-15	-60*	-5%	-2
Oc1ccc(CNc2cccc(C(F)(F)F)c2)c2cccnc12	.	.	.	.	2%	.
CN(C)S(=O)(=O)c1cc([N+](=O)[O-])ccc1N1CCCCCC1	1%	6%	-18	-31*	-6%	13
COc1ccc(CNC(=O)CNC(=O)c2ccc(Br)o2)cc1OC	0%	-9%	-1	-107*	0%	-10
Cc1ccc(C(=O)N2CCN(c3ccc(NC(=O)c4ccc5c(c4)OCCO5)cc3)CC2)cc1	0%	11%	-20	1	-1%	-93*
COc1cccc(CN2CCN(Cc3cccc(Oc4ccccc4)c3)CC2)c1OC	5%	-17%	6	2	-5%	3
O=C(NCc1nc2ccccc2[nH]1)C1=C[C@@H](c2ccc(Br)cc2)C[C@@H](OCCCCO)O1	-1%	17%	-35	1	.	-89*
CCn1cc(C2=NC(c3ccccc3)CO2)c2ccccc21 (centres undefined)	-3%	8%	9	0	0%	1
O=C(Nc1ccccc1)c1sc(Cl)nc1-c1ccccc1	-1%	0%	-1	1	?	-6
Cc1csc2nc(NC(=O)c3ccccc3)sc(=O)c12	?	5.8µM*	-2	0	0%	-79*
Cc1cccc(NC(=S)NC2CCCC2)n1	2%	-6%	.	-27	2%	-11
Cc1cc(C)cc(N(CC(=O)NCc2ccco2)C(=O)CCC(=O)Nc2nccs2)c1	0%	-7%	6	-2	2%	-72*

Assay outcomes as filed in PubChem BioAssay.
